Several values for one entry are separate records, joined by “and”; a condition that tells them apart may be missing. Equal values may be shown once. Hit rate of the full screen: of about 5,500 compounds, about 2,000 (36%) were called active. Not shown: some 18% with an inconclusive outcome. Rule as the data show it: active = normalized growth mostly below about 0.91 (no sharp cut-off); inconclusive = no clear call, values can overlap the other calls; inactive = mostly above about 0.92. The list shows a part of the results.
Test: chemical genetic growth profiling, strain panel (AID 1159580);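 also: tested at 20 µM; growth read once vehicle control cultures reached saturation at 30 °C; 1 = growth at the plate median or of vehicle wells; lower values mean less growth of the strain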
Details: S. cerevisiae deletion strains, growth OD

Measured: normalized growth

NC(N)=N/N=C/c1c(Cl)cccc1Cl
active: locus YAL021C, strain ccr4, active compounds read low 0.887 | locus YNL248C, strain rpa49, active compounds read low 0.884
inactive: locus YAL026C, strain drs2, active compounds read low 0.976 | locus YAL030W, strain snc1, active compounds read low 0.981 | locus YBL061C, strain skt5, active compounds read low 0.986 | locus YBR009C, strain hhf1, active compounds read low 0.941 | locus YBR021W, strain FUR4, active compounds read low 1.01 | locus YBR023C, strain chs3, active compounds read low 0.968 | locus YBR171W, strain sec66, active compounds read low 0.982 | locus YBR229C, strain ROT2, active compounds read low 1.02 | locus YBR231C, strain swc5, active compounds read low 0.984 | locus YBR279W, strain paf1, active compounds read low 0.975 | locus YCL011C, strain gbp2, active compounds read low 0.963 | locus YCL016C, strain dcc1, active compounds read low 0.954 | locus YCL029C, strain bik1, active compounds read low 1.01 | locus YCL069W, strain vba3, active compounds read low 0.973 | locus YCR088W, strain abp1, active compounds read low 0.973 | locus YDL005C, strain med2, active compounds read low 0.972 | locus YDL035C, strain GPR1, active compounds read low 1.02 | locus YDL040C, strain nat1, active compounds read low 0.982 | locus YDL074C, strain BRE1, active compounds read low 1.02 | locus YDL101C, strain DUN1, active compounds read low 1.01 | locus YDL134C, strain PPH21, active compounds read low 1.02 | locus YDL185W, strain tfp1, active compounds read low 1.02 | locus YDL192W, strain arf1, active compounds read low 1.03 | locus YDR001C, strain nth1, active compounds read low 0.972 | locus YDR069C, strain doa4, active compounds read low 0.968 | locus YDR101C, strain arx1, active compounds read low 1.01 | locus YDR137W, strain rgp1, active compounds read low 0.922 | locus YDR159W, strain sac3, active compounds read low 0.919 | locus YDR162C, strain NBP2, active compounds read low 1.02 | locus YDR195W, strain ref2 0.97 | locus YDR297W, strain sur2, active compounds read low 0.978 | locus YDR318W, strain mcm21, active compounds read low 1.01 | locus YDR334W, strain swr1, active compounds read low 0.977 | locus YDR335W, strain msn5, active compounds read low 0.976 | locus YDR388W, active compounds read low 1.01 | locus YDR392W, strain spt3, active compounds read low 0.916 | locus YDR502C, strain sam2, active compounds read low 1.03 | locus YEL003W, strain gim4, active compounds read low 0.963 | locus YEL037C, strain rad23, active compounds read low 0.984 | locus YEL061C, strain CIN8 (second series), active compounds read low 0.972 | locus YEL061C, strain CIN8, active compounds read low 1.01 | locus YER015W, strain faa2, active compounds read low 0.992 | locus YER016W, strain bim1, active compounds read low 0.938 | locus YER110C, active compounds read low 1.02 | locus YER111C, strain swi4, active compounds read low 0.963 | locus YER155C, strain BEM2 (second series), active compounds read low 0.989 | locus YER155C, strain BEM2, active compounds read low 1 | locus YER167W, strain BCK2, active compounds read low 1 | locus YFR010W, strain ubp6, active compounds read low 0.988 | locus YGL078C, strain dbp3, active compounds read low 1.03 | locus YGL086W, strain mad1, active compounds read low 1.01 | locus YGL167C, strain pmr1, active compounds read low 0.981 | locus YGL173C, strain kem1, active compounds read low 0.977 | locus YGL227W, strain vid30, active compounds read low 0.964 | locus YGL240W, strain doc1, active compounds read low 0.986 | locus YGL248W, strain PDE1, active compounds read low 1.01 | locus YGL253W, strain hxk2, active compounds read low 0.96 | locus YGR135W, strain pre9, active compounds read low 1.03 | locus YGR252W, strain gcn5, active compounds read low 1.03 | locus YHR013C, strain ard1, active compounds read low 0.889 | locus YHR027C, strain rpn1, active compounds read low 0.967 | locus YHR030C, strain SLT2, active compounds read low 1 and 0.981 | locus YHR079C, strain IRE1 (second series), active compounds read low 1 | locus YHR079C, strain IRE1, active compounds read low 0.987 | locus YHR094C, strain hxt1, active compounds read low 1.01 | locus YHR129C, strain ARP1, active compounds read low 1.01 | locus YHR142W, strain chs7, active compounds read low 0.978 | locus YHR200W, strain rpn10, active compounds read low 1.03 | locus YIL066C, strain RNR3, active compounds read low 1.02 | locus YIL073C, strain SPO22, active compounds read low 1.04 | locus YIL125W, strain kgd1, active compounds read low 1.01 | locus YIR030C, strain dcg1, active compounds read low 1.01 | locus YJL092W, strain hpr5, active compounds read low 0.978 | locus YJL095W, strain BCK1 (second series), active compounds read low 0.982 | locus YJL095W, strain BCK1, active compounds read low 1 and 0.981 | locus YJL115W, strain asf1, active compounds read low 0.964 | locus YJL129C, strain trk1, active compounds read low 1.03 | locus YJL134W, strain LCB3, active compounds read low 1 | locus YJL154C, strain vps35, active compounds read low 0.969 | locus YJL164C, strain tpk1, active compounds read low 0.931 | locus YJL166W, strain qcr8, active compounds read low 0.996 | locus YJL168C, strain set2, active compounds read low 1.01 | locus YJL187C, strain SWE1 (second series), active compounds read low 1.02 | locus YJR043C, strain POL32, active compounds read low 1.02 | locus YJR066W, strain TOR1, active compounds read low 0.936 | locus YJR075W, strain HOC1, active compounds read low 1.01 | locus YKL009W, strain mrt4, active compounds read low 1.01 | locus YKL068W, active compounds read low 1.01 | locus YKL085W, strain MDH1 (second series), active compounds read low 1 | locus YKL085W, strain MDH1, active compounds read low 1 | locus YKL160W, strain elf1, active compounds read low 0.983 | locus YKL190W, strain CNB1, active compounds read low 1.01 | locus YKR001C, strain vps1, active compounds read low 1.05 | locus YKR026C, strain gcn3, active compounds read low 0.991 | locus YKR091W, strain srl3, active compounds read low 0.979 | locus YLL001W, strain dnm1, active compounds read low 1.01 | locus YLL026W, active compounds read low 0.977 | locus YLL041C, strain sdh2, active compounds read low 0.981 | locus YLR027C, strain aat2, active compounds read low 0.977 | locus YLR039C, strain RIC1, active compounds read low 0.965 | locus YLR058C, strain SHM2, active compounds read low 1.02 | locus YLR102C, strain apc9, active compounds read low 1.01 | locus YLR113W, strain HOG1, active compounds read low 1 | locus YLR221C, strain rsa3, active compounds read low 0.968 | locus YLR258W, strain gsy2, active compounds read low 0.973 | locus YLR262C, strain YPT6 (second series), active compounds read low 0.978 | locus YLR262C, strain YPT6, active compounds read low 1.02 | locus YLR268W, strain sec22, active compounds read low 1 | locus YLR320W, strain mms22, active compounds read low 0.949 | locus YLR330W, strain CHS5, active compounds read low 1.01 | locus YLR342W, strain FKS1 (second series), active compounds read low 1.02 | locus YLR342W, strain FKS1, active compounds read low 0.977 | locus YLR357W, strain rsc2, active compounds read low 0.972 | locus YLR370C, strain arc18, active compounds read low 0.974 | locus YLR371W, strain rom2, active compounds read low 1.02 | locus YLR384C, strain iki3, active compounds read low 0.99 | locus YLR418C, strain cdc73, active compounds read low 1.02 | locus YML016C, strain PPZ1, active compounds read low 1.01 | locus YML032C, strain rad52, active compounds read low 1.02 | locus YML120C, strain ndi1, active compounds read low 0.977 | locus YML124C, strain tub3, active compounds read low 1.01 | locus YMR058W, strain fet3, active compounds read low 0.971 | locus YMR078C, strain ctf18, active compounds read low 1.02 | locus YMR125W, strain sto1, active compounds read low 0.931 | locus YMR129W, active compounds read low 0.984 | locus YMR205C, strain PFK2, active compounds read low 0.986 | locus YMR223W, strain ubp8, active compounds read low 1.02 | locus YMR231W, strain pep5, active compounds read low 0.987 | locus YMR263W, strain SAP30, active compounds read low 1.01 | locus YMR307W, strain GAS1, active compounds read low 0.988 | locus YNL067W, strain RPL9B, active compounds read low 1.01 | locus YNL071W, strain lat1, active compounds read low 0.982 | locus YNL128W, strain TEP1, active compounds read low 1.02 | locus YNL153C, strain GIM3, active compounds read low 1.01 | locus YNL183C, strain NPR1, active compounds read low 0.952 | locus YNL209W, strain ssb2, active compounds read low 0.968 | locus YNL233W, strain BNI4, active compounds read low 1 | locus YNL250W, strain rad50, active compounds read low 1.04 | locus YNL271C, strain bni1, active compounds read low 1.02 | locus YNL298W, strain CLA4, active compounds read low 1.05 | locus YNL307C, strain MCK1, active compounds read low 1.02 | locus YNL322C, strain KRE1 (second series), active compounds read low 0.956 | locus YNL322C, strain KRE1, active compounds read low 1 | locus YNR049C, strain mso1, active compounds read low 0.966 | locus YNR052C, strain pop2, active compounds read low 1.01 | locus YOL012C, strain htz1 0.878 | locus YOL147C, strain pex11, active compounds read low 1.02 | locus YOR001W, strain rrp6, active compounds read low 0.957 | locus YOR061W, strain CKA2, active compounds read low 1.01 | locus YOR069W, strain VPS5, active compounds read low 1.01 | locus YOR070C, strain gyp1, active compounds read low 0.977 | locus YOR080W, strain dia2, active compounds read low 0.98 | locus YOR083W, strain WHI5, active compounds read low 0.952 | locus YOR106W, strain vam3, active compounds read low 0.993 | locus YOR136W, strain idh2, active compounds read low 1.02 | locus YOR144C, strain elg1, active compounds read low 1.02 | locus YOR184W, strain ser1, active compounds read low 1.02 | locus YOR231W, strain MKK1, active compounds read low 0.987 | locus YOR265W, strain rbl2, active compounds read low 0.985 | locus YOR270C, strain vph1, active compounds read low 0.922 | locus YOR290C, strain snf2, active compounds read low 0.918 | locus YOR316C, strain cot1, active compounds read low 1.01 | locus YPL051W, strain arl3, active compounds read low 0.981 | locus YPL078C, strain atp4, active compounds read low 0.974 | locus YPL106C, strain sse1, active compounds read low 0.921 | locus YPL240C, strain hsp82, active compounds read low 0.977 | locus YPL241C, strain CIN2, active compounds read low 1.02 | locus YPL256C, strain CLN2, active compounds read low 0.987 | locus YPR119W, strain clb2, active compounds read low 1.02 | locus YPR141C, strain kar3, active compounds read low 1.02 | locus YPR163C, strain tif3, active compounds read low 1.02 | locus YPR167C, strain met16, active compounds read low 1.01 | strain wtn01, active compounds read low 1.01
